Screening results as filed in PubChem.
Sm TGR inh – qHTS Assay for the Inhibitors of Schistosoma Mansoni Peroxiredoxins. Schistosoma mansoni thioredoxin glutathione reductase (TGR), Q962Y6. purified TGR, DTNB reduction, TNB absorbance 405 nm. Potency, µM (titrated, usually from 114 µM), usual class: inhibitors. 3% of 360,000 active. AID 485364, 2010; also: nearly all actives have a fitted effect of over 60% in size
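First, TGR (20 nM dispensed) and NADPH were mixed with compound. Second, a 15 min room-temperature incubation followed. Third, further NADPH and then DTNB were added to start the reaction. Finally, TNB absorbance was monitored kinetically.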
AmpC inh detg – qHTS Inhibitors of AmpC Beta-Lactamase (assay with detergent); AmpC hydrolysis of nitrocefin, absorbance 480 nm, 0.01% Triton; P00811; Potency, µM (titrated, usually from 114 µM), most hits filed as inhibitors; AID 485294, 2010; 0.041% of 370,000 active; also: nearly all actives have a fitted effect of over 25% in size
Target sequence (P00811 whole entry, looked up): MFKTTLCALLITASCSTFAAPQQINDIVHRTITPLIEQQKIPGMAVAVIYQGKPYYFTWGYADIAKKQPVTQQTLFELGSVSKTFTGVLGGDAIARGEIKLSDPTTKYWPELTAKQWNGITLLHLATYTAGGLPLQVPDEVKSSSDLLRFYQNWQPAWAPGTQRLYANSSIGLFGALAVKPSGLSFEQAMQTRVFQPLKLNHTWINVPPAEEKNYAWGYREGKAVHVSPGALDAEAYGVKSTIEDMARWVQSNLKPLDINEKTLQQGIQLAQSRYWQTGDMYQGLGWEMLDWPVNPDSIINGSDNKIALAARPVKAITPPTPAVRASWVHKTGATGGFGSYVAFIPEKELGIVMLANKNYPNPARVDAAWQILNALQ
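20 mM phosphate pH 7.0 + 0.01% (detergent screen) or 0.0001% Triton X-100; 5.3 nM AmpC reagent; cpd preinc 15 min RT; nitrocefin (800 uM stock) to start; A480 q20 s × 4 min; Activity was normalised to no-enzyme and no-compound control wells.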
RE007 growth inh – qHTS Assay for Inhibitors of the HIV-1 protein Vpr; 0.21% of 360,000 active; Potency, µM (series often up to 92.2 µM), usual class: inhibitors; S. pombe RE007 Vpr strain, BacTiter-Glo ATP luminescence, 24 h; active = well fitted falling curve with a large enough effect; inconclusive = small, poorly fitted or top-dose-only effect; inactive = no such curve, though single readings can be large or run the other way; also: nearly all actives have a fitted effect of over 50% in size
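Fission yeast strain RE007, carrying one chromosomally integrated HIV-1 vpr copy, was seeded at OD 0.01 in PMG+AL medium with 23 nL pinned compound. After 24 h at 30 °C and 99% humidity, viability was read by BacTiter-Glo luminescence.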
AMA1 RON2 block – qHTS for Inhibitors of AMA1-RON; Towards Development of Antimalarial Drug Lead: Primary Screen | Plasmodium falciparum AMA1 (3D7) - RON2 peptide interaction | AlphaScreen AMA1-biotinylated RON2 peptide binding | Potency, µM (top dose mostly 58.2 µM), usual class: inhibitors | 0.2% of 360,000 active; also: nearly all actives have a fitted effect of over 45% in size
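AMA1 (3D7) with his tag at 25 nM final met compounds first, then biotinylated RON2 peptide at 25 nM; detection used donor plus acceptor beads, 10 µg/mL apiece, read by AlphaScreen after 30 min at room temperature.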
AmpC no deterg – qHTS Inhibitors of AmpC Beta-Lactamase (assay without detergent); 0.52% of 330,000 active; AID 485341, 2010; Potency, µM (series often up to 57.1 µM), actives largely listed as inhibitors; P00811; AmpC nitrocefin hydrolysis, absorbance 480 nm, 0.0001% Triton; also: nearly all actives have a fitted effect of over 20% in size
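AmpC (5.3 nM in the dispensed reagent) in 20 mM phosphate pH 7.0 with 0.01% (detergent screen) or 0.0001% Triton X-100 was preincubated with compounds for 15 min at room temperature. Nitrocefin was then added from an 800 uM solution, and hydrolysis was followed at 480 nm.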
A number is an active result. This is a sample that favours compounds with a hit; in the whole collection about 3.2% have one here. Unless noted, calls follow the shape of the dose curve; as a rule, active = well fitted curve in the direction sought with a large enough effect; inconclusive = small, poorly fitted or top-dose-only effect, or another doubt; inactive = no such curve, though single readings can be large; an effect the other way counts as inactive or inconclusive.

How did CCn1c2ccccc2c2cc(/C=C(/C#N)C(N)=S)ccc21 do in these assays?
RE007 growth inh: inactive; AMA1 RON2 block: inactive

Results for FC(F)(F)c1cccc(-c2noc(CN3CCOCC3)n2)c1 ?
Sm TGR inh: inactive; AmpC inh detg: inactive; RE007 growth inh: inactive; AMA1 RON2 block: inactive; AmpC no deterg: inactive

How did COc1cccc(/C=N/NC(=O)c2cc3c(OC)ccc(OC)c3[nH]2)c1O do in these assays?
Sm TGR inh: inactive; AmpC inh detg: inactive; RE007 growth inh: inactive; AMA1 RON2 block: inactive; AmpC no deterg: inactive

Results for O=C(CCN1CCOCC1)c1ccc(Br)cc1 ?
Sm TGR inh: inactive; AmpC inh detg: inactive; RE007 growth inh: 32µM; AMA1 RON2 block: inactive; AmpC no deterg: inactive

What do the screens show for `CCCCn1c(O)c(C(CC)=NCCN2CCCCC2)c(=O)[nH]c1=O`?
Sm TGR inh: 10µM; AmpC inh detg: inactive; RE007 growth inh: inconclusive; AMA1 RON2 block: inactive; AmpC no deterg: inactive

What do the screens show for `COc1ccc2c(c1)NC(C)(C)C=C2C`?
Sm TGR inh: 40µM; AmpC inh detg: inactive; RE007 growth inh: inactive; AMA1 RON2 block: inconclusive; AmpC no deterg: inactive

How did O=C1c2ccccc2C(Nc2cccc(C(F)(F)F)c2)N1Cc1ccco1 (stereo not given) do in these assays?
Sm TGR inh: inactive; AmpC inh detg: inactive; RE007 growth inh: inactive; AMA1 RON2 block: inactive; AmpC no deterg: inactive

How did CCN(C(=O)CSc1nc(-c2ccc(C(C)C)cc2)no1)c1cccc(C)c1 do in these assays?
Sm TGR inh: inactive; AmpC inh detg: inactive

How did CCOC(=O)C1CCN(C(c2cc3ccc(C)cc3[nH]c2=O)c2nnnn2C2CCCCC2)CC1 (stereo not given) do in these assays?
Sm TGR inh: 10µM; AmpC inh detg: inactive; RE007 growth inh: inactive; AMA1 RON2 block: inactive; AmpC no deterg: inactive

What do the screens show for `c1coc(Cn2nnnc2CN2CCN(C3CCCC3)CC2)c1`?
Sm TGR inh: 32µM; AmpC inh detg: inconclusive; RE007 growth inh: inactive; AMA1 RON2 block: inactive; AmpC no deterg: inactive

What do the screens show for `c1ccc(Cc2noc(CN3CCCN(C4Cc5ccccc5C4)CC3)n2)cc1`?
Sm TGR inh: 25µM; AmpC inh detg: inactive; RE007 growth inh: inactive; AMA1 RON2 block: inactive; AmpC no deterg: inactive

How did NS(=O)(=O)c1ccc(N=Nc2ccc(=O)[nH]c2O)cc1 do in these assays?
Sm TGR inh: 22µM; AmpC inh detg: inactive; RE007 growth inh: inactive; AMA1 RON2 block: inactive; AmpC no deterg: inactive

Results for Cc1ccc(CCNC(=O)c2ccc(CS(=O)(=O)c3ccc(Cl)cc3)o2)cc1 ?
Sm TGR inh: inactive; AmpC inh detg: inactive

What do the screens show for `Clc1ccccc1C1Nc2cccc3cccc(c23)N1`?
Sm TGR inh: 18µM; AmpC inh detg: inconclusive; RE007 growth inh: inconclusive; AMA1 RON2 block: inactive; AmpC no deterg: inactive

Results for O=C(CN1C(=O)CC(c2ccco2)Sc2ccccc21)Nc1ccc(OC(F)(F)F)cc1 (stereo not given) ?
Sm TGR inh: inactive; AmpC inh detg: inactive

What do the screens show for `Cc1cc(C)cc(OCCn2c(C3CC(=O)N(c4ccccc4Cl)C3)nc3ccccc32)c1` (stereo not given)?
Sm TGR inh: inactive; AmpC inh detg: inactive; AmpC no deterg: inactive

How did Fc1ccc(N2CCN(c3ncnc4c3nc3n4CCCC3)CC2)cc1 do in these assays?
Sm TGR inh: inconclusive; AmpC inh detg: inactive

How did CCN1C(=O)C(=C2C=C(C)OC(C)=C2)C(=O)N(CC)C1=S do in these assays?
Sm TGR inh: inactive; AmpC inh detg: inactive; RE007 growth inh: inactive; AMA1 RON2 block: inactive; AmpC no deterg: inactive

What do the screens show for `O=C(NCCc1ccc(Cl)cc1)C(=O)NCC(c1ccco1)S(=O)(=O)c1ccc(Cl)cc1` (stereo not given)?
Sm TGR inh: 4µM; AmpC inh detg: inactive

What do the screens show for `Clc1cccc(C2Nc3cccc4cccc(c34)N2)c1Cl`?
Sm TGR inh: inactive; AmpC inh detg: inconclusive; RE007 growth inh: inactive; AMA1 RON2 block: inconclusive; AmpC no deterg: inactive
